# “And” between values parts separate entries of the source, which are not always exact repeats. Identical values can stand only once. Results filed as inconclusive are left out. The source holds several records for some structures; these can differ, active in one and inactive in another. The source made the active and inactive calls.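 Rule for the calls, unless noted: active = normalized viability below 100% at a tested concentration; inactive = the rest.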
# How the values were obtained:
# [1] = modulation of C. elegans fzo-1 (AID 1259413; call rule not given here;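 note: fzo-1 mutant C. elegans worms in liquid wells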); details: C. elegans fzo-1 modulator screen, mean read-out; stronger effect = higher value
# [2] = viability loss in pontine glioma line – cell-based, JHH-DIPG-1, MIPE4.0, CellTiter-Glo, qHTS, dose response (AID 1347062; cut-off not given, nearly all actives have AC50 up to about 27 µM;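 for AC50: cells exposed to compound for two days before readout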); details: JHH-DIPG-1 viability, CellTiter-Glo ATP luminescence
# [3] = viability loss in pontine glioma line – cell-based, SU-DIPG-IV, MIPE4.0, CellTiter-Glo, qHTS, dose response (AID 1347063; cut-off not given, nearly all actives have AC50 up to about 30 µM;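 note: compound exposure lasted 48 hours before the viability readout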); details: CellTiter-Glo ATP luminescence
# [4] = viability loss in pontine glioma line – cell-based, SU-DIPG-XXV, MIPE5.0, CellTiter-Glo, qHTS, dose response (AID 1347065; cut-off not given, nearly all actives have AC50 up to about 26 µM;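 note: cells exposed to compound for 48 hours before ATP readout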); details: CellTiter-Glo ATP luminescence
# [5] = growth inhibition of DIPG cells – cell-based, MIPE4.0 library, CellTiter-Glo luminescence, qHTS (AID 1347066; cut-off not given, nearly all actives have AC50 up to about 30 µM;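 note: cells exposed to compound for 48 hours before readout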); details: SU-DIPG-VI viability, CellTiter-Glo ATP luminescence
# [6] = compounds altering HSF1 focus formation in cells – imaging, Selleck Cancer Library (AID 1347162; in the data active = plate-normalised HSF1 focus index below about 0.46); details: human cells, HSF1 nuclear foci imaging, at 10 µM; SSMD: measured here: HSF1 foci SSMD mean; cell count: measured here: cell number; plate-normalised HSF1 focus index: stronger effect = lower value
# [7] = drug combination growth inhibition, ovarian cancer – cell-based, oncology-focused library, rucaparib conditional, profiling panel (AID 1508598); details: patient-derived ovarian cancer cells, CellTiter-Glo viability, 144 h, stronger effect = lower value
# [8] = system: Aerobactin synthetase IucA (Klebsiella pneumoniae); assay: inhibition of K. pneumoniae IucA enzyme – biochemical, Tocris library, absorbance (AID 1345561; call rule not given here;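 note: 100% = enzyme without compound and 0% = no enzyme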); details: purified IucA enzyme assay, absorbance (OD) read-out; stronger effect = lower value;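 tested at 8 µM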
# [9] = viability loss with induced miR-34 in A549 – imaging, A549 dox-inducible miR-34, nuclei and caspase counts, primary screen (AID 1347080;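 active = compounds whose cell count with miR-34 switched on is under 0.7 times the count with it off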); details: A549 miR-34 inducible, Hoechst nuclei count, 48 h
# [10] = MELAS cybrid and Rieske KO viability enhancers – cell-based, MELAS cybrids, Rieske KO mouse fibroblasts, CellTiter-Glo, primary screen (AID 1508586;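 active = mean z-score across replicates of 1.96 or higher in either the MELAS or the Rieske mutant cell line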;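 note: z relative to plate mean and SD of compound and empty wells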); details: low glucose
# [11] = viability loss in pontine glioma line – cell-based, SU-DIPG-XIII, MIPE4.0, CellTiter-Glo, qHTS, dose response (AID 1347061; cut-off not given, nearly all actives have AC50 up to about 37 µM;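 note: cells exposed to compound for 48 hours before readout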); details: CellTiter-Glo ATP luminescence
# [12] = viability loss in pontine glioma line – cell-based, SU-DIPG-XIII, MIPE5.0, CellTiter-Glo, qHTS, dose response (AID 1347064; cut-off not given, nearly all actives have AC50 up to about 23 µM); details: CellTiter-Glo ATP luminescence
# [13] = JHH-DIPG-1 glioma cell viability, MIPE5.0 library, CellTiter-Glo luminescence, qHTS (AID 1347067; cut-off not given, nearly all actives have AC50 up to about 26 µM;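 note: cells exposed to compound for 48 hours before readout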); details: JHH-DIPG-1 glioma viability, CellTiter-Glo ATP luminescence
# [14] = growth inhibition of DIPG cells – cell-based, MIPE5.0 library, qHTS (AID 1347068; cut-off not given, nearly all actives have IC50 up to about 30 µM); details: SU-DIPG-XXV viability
# [15] = blockers of cellular phospholipid synthesis – cell-based, LOPAC library, screen 4, primary screen (AID 1347384; call rule not given here); details: animal cells, phospholipid biosynthesis inhibition screen; at 10 µM
# [16] = viability loss in pontine glioma line – cell-based, SU-DIPG-XVII, MIPE5.0, CellTiter-Glo, qHTS, dose response (AID 1347060; cut-off not given, nearly all actives have AC50 up to about 26 µM); details: CellTiter-Glo ATP luminescence
# [17] = stronger effect = lower value, cell number ratio, induced over uninduced
# [18] = measured here: relative caspase fold change +Dox/-Dox
# [19] = measured here: total cells with miR-34 induction, stronger effect = lower value
# [20] = measured here: total cells without miR-34 induction
# [21] = MELAS cybrid survival, CellTiter-Glo 48 h, stronger effect = higher value
# [22] = Rieske KO mouse fibroblast survival, CellTiter-Glo 72 h
compound,measurement,setting,value
Cc1ccc(NC(=O)c2ccc(CN3CCN(C)CC3)cc2)cc1Nc1nccc(-c2cccnc2)n1,mean signal,[1],251 (inactive)
same,outcome,[2],inactive
same,outcome,[3],inactive
same,AC50,[4],23.5 µM (active)
same,outcome,[5],inactive
same,SSMD,[6],2.47
same,cell count,[6],6720
same,plate-normalised HSF1 focus index,[6],1.13 (inactive)
same,viability,"[7]; at 0.000305 µM, OCI-C5x cells, with rucaparib 10 µM, 100% = cells with rucaparib alone",112% (inactive) and 107% (inactive)
same,viability,"[7]; at 0.000305 µM, OCI-C5x cells, without rucaparib",107% (inactive) and 98.4% (active)
same,viability,"[7]; at 0.000305 µM, OCI-P5x cells, with rucaparib 20 µM, 100% = cells with rucaparib alone",97.9% (active) and 85.2% (active)
same,viability,"[7]; at 0.000305 µM, OCI-P5x cells, without rucaparib",98.1% (active) and 85.5% (active)
same,viability,"[7]; at 0.00122 µM, OCI-C5x cells, with rucaparib 10 µM, 100% = cells with rucaparib alone",109% (inactive) and 103% (inactive)
same,viability,"[7]; at 0.00122 µM, OCI-C5x cells, without rucaparib",106% (inactive) and 98.3% (active)
same,viability,"[7]; at 0.00122 µM, OCI-P5x cells, with rucaparib 20 µM, 100% = cells with rucaparib alone",95.4% (active) and 92.7% (active)
same,viability,"[7]; at 0.00122 µM, OCI-P5x cells, without rucaparib",96.8% (active) and 89.4% (active)
same,viability,"[7]; at 0.00488 µM, OCI-C5x cells, with rucaparib 10 µM, 100% = cells with rucaparib alone",113% (inactive) and 114% (inactive)
same,viability,"[7]; at 0.00488 µM, OCI-C5x cells, without rucaparib",108% (inactive) and 102% (inactive)
same,viability,"[7]; at 0.00488 µM, OCI-P5x cells, with rucaparib 20 µM, 100% = cells with rucaparib alone",92.2% (active) and 93.1% (active)
same,viability,"[7]; at 0.00488 µM, OCI-P5x cells, without rucaparib",99.4% (active) and 94.5% (active)
same,viability,"[7]; at 0.0195 µM, OCI-C5x cells, with rucaparib 10 µM, 100% = cells with rucaparib alone",120% (inactive) and 104% (inactive)
same,viability,"[7]; at 0.0195 µM, OCI-C5x cells, without rucaparib",112% (inactive) and 98.4% (active)
same,viability,"[7]; at 0.0195 µM, OCI-P5x cells, with rucaparib 20 µM, 100% = cells with rucaparib alone",94.9% (active) and 104% (inactive)
same,viability,"[7]; at 0.0195 µM, OCI-P5x cells, without rucaparib",95% (active) and 94.1% (active)
same,viability,"[7]; at 0.0781 µM, OCI-C5x cells, with rucaparib 10 µM, 100% = cells with rucaparib alone",123% (inactive) and 97.7% (active)
same,viability,"[7]; at 0.0781 µM, OCI-C5x cells, without rucaparib",115% (inactive) and 101% (inactive)
same,viability,"[7]; at 0.0781 µM, OCI-P5x cells, with rucaparib 20 µM, 100% = cells with rucaparib alone",95% (active) and 100% (inactive)
same,viability,"[7]; at 0.0781 µM, OCI-P5x cells, without rucaparib",96.1% (active) and 97.9% (active)
same,viability,"[7]; at 0.313 µM, OCI-C5x cells, with rucaparib 10 µM, 100% = cells with rucaparib alone",120% (inactive) and 104% (inactive)
same,viability,"[7]; at 0.313 µM, OCI-C5x cells, without rucaparib",110% (inactive) and 103% (inactive)
same,viability,"[7]; at 0.313 µM, OCI-P5x cells, with rucaparib 20 µM, 100% = cells with rucaparib alone",100% (inactive) and 103% (inactive)
same,viability,"[7]; at 0.313 µM, OCI-P5x cells, without rucaparib",96.2% (active) and 101% (inactive)
same,viability,"[7]; at 1.25 µM, OCI-C5x cells, with rucaparib 10 µM, 100% = cells with rucaparib alone",118% (inactive) and 105% (inactive)
same,viability,"[7]; at 1.25 µM, OCI-C5x cells, without rucaparib",115% (inactive) and 106% (inactive)
same,viability,"[7]; at 1.25 µM, OCI-P5x cells, with rucaparib 20 µM, 100% = cells with rucaparib alone",95.6% (active) and 99.9% (active)
same,viability,"[7]; at 1.25 µM, OCI-P5x cells, without rucaparib",95.1% (active) and 100% (inactive)
same,viability,"[7]; at 5 µM, OCI-C5x cells, with rucaparib 10 µM, 100% = cells with rucaparib alone",133% (inactive) and 131% (inactive)
same,viability,"[7]; at 5 µM, OCI-C5x cells, without rucaparib",124% (inactive) and 134% (inactive)
same,viability,"[7]; at 5 µM, OCI-P5x cells, with rucaparib 20 µM, 100% = cells with rucaparib alone",84.6% (active) and 98.4% (active)
same,viability,"[7]; at 5 µM, OCI-P5x cells, without rucaparib",89.8% (active) and 103% (inactive)
CN(CCCN1c2ccccc2CCc2ccccc21)CC(=O)c1ccc(Cl)cc1,mean signal,[1],194 (inactive)
same,remaining activity,[8],113% (inactive)
same,fold change,[9]; [17],0.782 (inactive) and 0.894 (inactive)
same,fold change,[9]; [18],1.92 and 1.33
same,cell count,[9]; [19],5730 and 6590
same,cell count,[9]; [20],7330 and 7370
same,z-score,[10]; [21],0.202 (inactive)
same,z-score,[10]; [22],0.354
CC(C)c1ccc2oc3nc(N)c(C(=O)O)cc3c(=O)c2c1,mean signal,[1],242 (inactive)
same,outcome,[11],inactive
same,outcome,[2],inactive
same,outcome,[12],inactive
same,outcome,[4],inactive
same,outcome,[5],inactive
same,outcome,[13],inactive
same,outcome,[14],inactive
same,fold change,[9]; [17],0.955 (inactive)
same,fold change,[9]; [18],1.68
same,cell count,[9]; [19],9060
same,cell count,[9]; [20],9490
same,z-score,[10]; [21],0.841 (inactive)
same,z-score,[10]; [22],-1.05
Cc1c(O)cccc1C(=O)N[C@@H](CSc1ccccc1)[C@H](O)CN1C[C@H]2CCCC[C@H]2C[C@H]1C(=O)NC(C)(C)C,mean signal,[1],243 (inactive)
same,AC50,[2],20.9 µM (active)
same,AC50,[3],20.9 µM (active)
same,fold change,[9]; [17],0.973 (inactive) and 1.07 (inactive)
same,fold change,[9]; [18],1.56 and 1.1
same,cell count,[9]; [19],1740 and 4590
same,cell count,[9]; [20],1780 and 4280
same,outcome,[15],inactive
same,z-score,[10]; [21],-0.847 (inactive) and 0.17
same,z-score,[10]; [22],0.453 and 2.01
OCc1cccnc1,mean signal,[1],224 (inactive)
same,fold change,[9]; [17],0.908 (inactive)
same,fold change,[9]; [18],1.47
same,cell count,[9]; [19],8900
same,cell count,[9]; [20],9800
Cc1ccsc1C(=CCCN1CCC[C@@H](C(=O)O)C1)c1sccc1C,mean signal,[1],213 (inactive)
same,outcome,[16],inactive
same,outcome,[12],inactive
same,outcome,[4],inactive
same,outcome,[13],inactive
same,outcome,[14],inactive

# Source: PubChem BioAssay
